About 83,000 compounds went through this panel and 20% of them were active in at least one assay; those are over-represented in the sample as a whole.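 The test compound was applied at a single concentration to cells in 96-well plates for 48 hours, and percent growth was recorded.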 A number with no mark means an inactive call. Calls of active or inactive are those of the source. The calls were made as follows: active = growth percent below 10; inactive = the rest.
Legend:
Assay in all cases: NCI-60 one-dose screen, 48 h (100 = growth as untreated, 0 = no growth, -100 = all killed)
NCI-H23 lung = conditions: 10 µM unless noted
NCI-H322M lung = conditions: 10 µM unless noted
HOP-62 NSCLC = conditions: 10 µM unless noted
NCI-H460 lung = conditions: 10 µM unless noted
NCI-H522 lung = conditions: 10 µM
A549/ATCC NSCLC = conditions: 10 µM unless noted
786-0 renal = conditions: 10 µM unless noted
COLO 205 colon = conditions: 10 µM unless noted
HOP-92 NSCLC = conditions: 10 µM unless noted
NCI-H226 lung = conditions: 10 µM

SMILES	growth (NCI-H23 lung)	growth (NCI-H322M lung)	growth (HOP-62 NSCLC)	growth (NCI-H460 lung)	growth (NCI-H522 lung)	growth (A549/ATCC NSCLC)	growth (786-0 renal)	growth (COLO 205 colon)	growth (HOP-92 NSCLC)	growth (NCI-H226 lung) [%]
CCOC(=O)c1c(-c2cc(OC)c(OC)c(OC)c2)csc1N	92.9%	99.4%	80%	104%	79.6%	96.9%	112%	90.7%	–	–
Oc1ccc(Cl)cc1CNc1nc2ccccc2[nH]1	65.2%	101%	82.7%	-33.9% (active)	62%	-14.1% (active)	60.7%	65.1%	–	–
Cc1ccc(S(=O)(=O)c2ccc3[nH]c(=O)[nH]c(=O)c3c2)cc1	102%	106%	106%	114%	84.9%	80.7%	96.5%	99.3%	–	–
Cc1ccc(-c2nnc(COc3ccc(-c4nnc(N)s4)cc3)o2)cc1	79.4%	95.9%	113%	93%	73.9%	105%	96.9%	92.8%	–	–
COc1ncnc2c1ncn2C/C(Br)=C(\Br)CCl	15.1%	78.9%	15.6%	-40.7% (active)	-72.1% (active)	9.47% (active)	7.78% (active)	-82.6% (active)	–	–
CS(=O)(=O)Nc1cccc(C(=O)NCc2ccc(N3CCOCC3)cc2)c1	104%	112%	107%	109%	–	–	101%	112%	–	–
COc1cc(/C=C2\C(=O)N(c3c(Cl)cccc3Cl)c3ccccc32)cc(OC)c1O	48.1%	48.2%	48.6%	-4.41% (active)	28%	–	13.9%	74.8%	–	–
N#Cc1ccc(C(F)(F)F)nc1N1CCC(C(=O)Nc2ccc(Cl)cc2)CC1	72%	71.1%	69%	34.1%	–	53.2%	70.4%	85.9%	–	–
CN1CCN(c2ccc3nc(-c4ccc5nc(-c6ccc(C(F)(F)F)cc6)[nH]c5c4)[nH]c3c2)CC1	68.2%	80.1%	51.3%	–	64.1%	89.8%	69.6%	–	59.3%	–
Clc1ccccc1Nc1ccc2nnc(-c3ccncc3)n2n1	101%	102%	112%	109%	-55.8% (active)	89.9%	75.7%	106%	–	–
CN1CCN(c2nc(-c3ccncc3)nc3sc4c(c23)CCCCCC4)CC1	73%	86.6%	71%	84.3%	–	–	–	52.8%	–	–
CCOC(=O)C1=C(C)N2C(=NC3=C(CCCC/C3=C\c3cc(OC)c(OC)c(OC)c3)C2c2cc(OC)c(OC)c(OC)c2)S1 (configuration not stated)	61.9%	96.5%	50%	60%	–	60.3%	–	81.2%	–	–
CCCCCCCCCCCCCCn1c2ccccc2c2c3c(c4c5cc(OC)ccc5oc4c21)C(=O)NC3=O	103%	106%	117%	–	98%	103%	103%	–	106%	–
COC(=O)[C@@H]1CCCN1C(=O)[C@@H]1CCCN1C(=O)[C@@H](Cc1c[nH]c2ccccc12)NC(=S)Nc1cc(C(F)(F)F)cc(C(F)(F)F)c1	74.2%	75.8%	83.3%	51.6%	73.2%	–	69.8%	16.8%	–	–
CC(=O)Nc1ccc(Sc2ccc([N+](=O)[O-])o2)cc1	39.9%	98.3%	68.4%	–	–	65.1%	50.7%	-67.3% (active)	40.2%	–
COc1cc2cc(Oc3ccc(NC(=O)Nc4ccc(Cl)c(C(F)(F)F)c4)cc3)c(C)nc2cc1OCCN1CCCCC1	-80.4% (active)	8.09% (active)	85.6%	–	–	-54.4% (active)	-89.3% (active)	-81.4% (active)	37.4%	–
COc1ccccc1CNCCCCCCCCCCCCN1C(=O)c2ccc3c4c(ccc(c24)C1=O)C(=O)N(CCCCCCCCCCCCNCc1ccccc1OC)C3=O	-47.6% (active)	111%	54.5%	35.5%	87%	75.4%	-73.7% (active)	109%	–	–
COc1ccc(Nc2nc(NCCNc3ccnc4cc(Cl)ccc34)nc(N3CCOCC3)n2)cc1	82.3%	74.5%	92.2%	37.2%	–	–	57.2%	-37.2% (active)	–	–
CCN(c1ccc(C(=O)N2CCN(c3ccccc3)CC2)cc1)S(C)(=O)=O	103%	102%	104%	108%	–	105%	101%	113%	–	–
Cc1ccc(NS(=O)(=O)c2ccc(-c3cnc(C4CC4)o3)cc2)cc1	58.8%	69%	36.4%	–	9.2% (active)	40.2%	50.8%	–	57%	–
CCN(CC)CCCNc1ccc(C)c2sc3ccccc3c(=O)c12	53.8%	57.2%	40.9%	–	54.4%	19.1%	32.5%	-70.2% (active)	25.3%	–
CN1CCc2c(c3ccccc3c3ccccc23)C1	74.2%	51.4%	45.8%	27.7%	48.7%	–	49.8%	22.2%	–	–
c1ccc(-c2nc(N3CCOCC3)c3c4c(sc3n2)CCCCCC4)nc1	62.1%	73%	70.3%	33.6%	–	28.9%	87.1%	68.5%	–	–
COc1ccc(/C=C/C(=O)N2CCC(O)CC2)cc1OC1CCCC1	103%	108%	95.1%	–	87.1%	91.4%	104%	–	95.7%	–
N#CC1=C(N)Oc2cc(N)ccc2C1c1ccc(F)cc1 (configuration not stated)	81.6%	82.6%	69.6%	100%	54.1%	–	86.6%	82.9%	–	–
O=c1[nH]c(=S)[nH]c(=O)n1Cc1cccc2ccccc12	102%	114%	106%	97.6%	–	99.7%	–	120%	–	–
Oc1cccc(Nc2nc(-c3ccccn3)cs2)c1	107%	94.6%	98%	–	–	94.8%	102%	103%	89%	–

SMILES	growth (NCI-H23 lung)	growth (NCI-H322M lung)	growth (HOP-62 NSCLC)	growth (NCI-H460 lung)	growth (NCI-H522 lung)	growth (A549/ATCC NSCLC)	growth (786-0 renal)	growth (COLO 205 colon)	growth (HOP-92 NSCLC)	growth (NCI-H226 lung) [%]
Cc1ccc(S(=O)(=O)N2C/C(=C\c3cc(F)cc(F)c3)C(=O)/C(=C/c3cc(F)cc(F)c3)C2)cc1	-21.6% (active)	27%	-60% (active)	5.73% (active)	–	27.6%	-85.6% (active)	1.42% (active)	–	–
COc1cc(-c2nc(Nc3nc4ccccc4[nH]3)nc(N)c2C#N)cc(OC)c1OC	87.9%	83.2%	65.1%	–	20.1%	69.6%	67.1%	32.3%	50.5%	–
CN1CCN(C(=O)OCCOCCOC(=O)N2CCN(C)CC2)CC1	97.6%	105%	106%	107%	–	104%	94.5%	102%	–	–
COc1cc(CNCCN2C(=O)c3ccc4c5c(ccc(c35)C2=O)C(=O)N(CCNCc2cc(OC)c(OC)c(OC)c2)C4=O)cc(OC)c1OC	-89.3% (active)	-68.3% (active)	-78% (active)	-81.7% (active)	-60.3% (active)	–	-93.6% (active)	-72% (active)	–	–
O=C1CC(c2ccsc2)c2snc(-c3ccc(Cl)cc3)c2N1 (configuration not stated)	35.9%	55.7%	37.2%	–	–	35.1%	39.6%	-42.8% (active)	51.1%	–
COc1ccc(CSc2nc3cc(OC)c(OC)cc3c(=O)n2-c2ccc(Cl)cc2)cc1	102%	105%	104%	103%	–	103%	103%	104%	–	–
Nc1ccccc1-c1n[nH]c(=O)[nH]c1=O	96.6%	114%	112%	107%	–	105%	109%	137%	–	–
O=c1c2c(=NCCN3CCCC3)cc3c(=O)n(CCCN4CCOCC4)c(=O)c4c(-c5ccc(CN6CCCC6)cc5)cc(c(O)n1CCCN1CCOCC1)c2c4-3	-70.9% (active)	-29.6% (active)	-21.3% (active)	–	–	-16.2% (active)	-42% (active)	-60.4% (active)	-16.4% (active)	–
COc1cccc(C2CC(=O)Nc3cc4c(cc32)OCO4)c1OC (configuration not stated)	92.3%	88.3%	98.2%	102%	87.4%	–	114%	107%	–	–
O=C1NC(=O)C2(CCCC2C(=O)O)N1 (configuration not stated)	98.3%	117%	111%	106%	–	105%	94.9%	109%	–	–
CC1=CN2C(=NC3=C(CCCC/C3=C\c3ccccc3)C2c2ccccc2)S1 (configuration not stated)	101%	101%	103%	107%	–	108%	105%	122%	–	–
COC(=O)[C@@]12CC[C@@H](C)[C@]3(C[C@@H](c4ccoc4)OC3=O)[C@H]1CC[C@@H]1O[C@@]12C	96.1%	104%	94.2%	–	84.9%	103%	99.3%	–	92.4%	–
O=C1C(OCCOc2ccccc2)=C(OCCOc2ccccc2)C(=O)c2ccccc21	16.3%	60.3%	56.4%	–	–	17.4%	100%	102%	102%	–
CNc1ccc(Br)cc1-c1n[nH]c(=O)[nH]c1=O	90.8%	115%	105%	101%	–	112%	95%	131%	–	–
O=C(N/N=C(\CS(=O)(=O)c1ccccc1)c1cc2cc(Br)ccc2oc1=O)c1ccccc1	101%	104%	114%	–	94.9%	–	106%	–	111%	–
Nc1c(Br)cc(Br)cc1-c1n[nH]c(=O)[nH]c1=O	91.3%	109%	93.5%	–	–	113%	100%	102%	54.6%	–
COc1ccccc1/C=C/C(=O)/C=C/c1ccccc1O	-11.3% (active)	24.9%	62%	–	30.1%	6.86% (active)	-44% (active)	-48.6% (active)	–	–
CN1CCN(C)c2cncc(Br)c2C1=O	101%	–	110%	105%	93.5%	104%	–	108%	91.8%	–
COc1ccc(NC(=O)c2ccc3c(c2)nc(-c2ccc(Cl)cc2)n3-c2cc(C(C)(C)C)[nH]n2)cc1	–	85.5%	106%	101%	73.7%	79.7%	87.6%	–	59.3%	91.5
COc1ccc2nc(-n3nc(C)cc3C)c(-n3nc(C)cc3C)nc2c1	97.1%	–	105%	–	100%	115%	105%	113%	115%	–
Cc1cc(O)cc2c1[C@H]1CC[C@]3(C)[C@@H](O)CC[C@H]3[C@@H]1C=C2	90.5%	–	74.5%	104%	43.2%	86.9%	99.5%	108%	105%	–
FC(F)(F)c1ccc2c(c1)n1cnnc1c1nncn21	103%	–	113%	110%	97.1%	–	101%	111%	88.7%	–
O=C(Nc1ccccc1)Oc1cccc2cccnc12	87.1%	138%	99.6%	–	-4.77% (active)	93.3%	99.9%	72.1%	–	–
C=C[C@H]1C[C@@H]2C[C@@H]3[C@H]4C/C=C\C(=O)NCCCC5NC(=O)C(=C(O)/C=C/[C@@H]4CC(=O)[C@H]3[C@@H]2[C@H]1C)C5=O (some centres not stated)	-8.31% (active)	–	-82.3% (active)	-69.4% (active)	46.4%	–	–	-82.9% (active)	-85.7% (active)	–
Nc1nc2c(s1)CCc1c-2c(Br)n(Cc2ccccc2)c1Br	91.8%	99.8%	64.9%	–	-74.9% (active)	93.7%	102%	85.6%	–	–
FC(F)(F)Oc1ccc2c(c1)C[C@H]1C[C@@H](c3ccoc3)N2O1	96.5%	117%	–	114%	99.6%	92.1%	105%	110%	82.8%	–
CCOC(=O)n1cc(C2=C(c3cn(C)c4ccccc34)COC2=O)c2ccccc21	30%	47.4%	–	3.7% (active)	–	22.6%	27.5%	-31.2% (active)	37.9%	–
